aSyn UTR act – Activators via SNCA 5'UTR binding, MLPCN; alpha-synuclein 5'UTR reporter, activators screen; activity score, % (tested at 7.5 µM), hits read low; 300,000 compounds, 7.1% hits; AID 1814, 2009; in the data active = activity score below about -60%
Starred values were filed as active, the others as inactive. The list is a sample of the results.

What do the screens show for `COc1cccc(OCCOc2ccccc2[N+](=O)[O-])c1`?
aSyn UTR act: -155*

How did Cc1ccsc1C(=O)NCCc1c[nH]c2ccccc12 do in these assays?
aSyn UTR act: -123*

What do the screens show for `CC(C)(C)c1ccc(C(=O)Nc2sc3c(c2C(=O)O)CCC3)cc1`?
aSyn UTR act: 95

How did CNS(=O)(=O)c1cc2c3c(cccc3c1)C(=O)NC2=O do in these assays?
aSyn UTR act: 71

What do the screens show for `O=C(CSc1nccn1-c1ccccc1)c1ccc(Cl)cc1`?
aSyn UTR act: -111*

Results for CCCNC(=S)Nc1ccc(Nc2ccccc2)cc1 ?
aSyn UTR act: -87*

Results for COC(=O)c1ccc2nc(Nc3nc4ccc(F)cc4s3)sc2c1 ?
aSyn UTR act: 75

How did CCc1ccc(CN(C)C(=O)c2cc(COc3ccc(OC)cc3Cl)on2)nc1 do in these assays?
aSyn UTR act: -170*

How did Cc1c(C(=O)Nc2ccccc2)sc2nc(-c3ccccc3)cn12 do in these assays?
aSyn UTR act: -160*

How did CCc1ccc(C2CC(c3ccco3)=NN2S(C)(=O)=O)cc1 (stereo not drawn) do in these assays?
aSyn UTR act: -89*

Results for NC(=O)c1ccccc1Nc1nc2nc3ccccc3c(=O)n2cc1Br ?
aSyn UTR act: -83*

What do the screens show for `CC(Cc1cccs1)NC(=O)Nc1ccc(Cl)c(Cl)c1` (stereo not drawn)?
aSyn UTR act: -90*

What do the screens show for `O=C(/C=C/c1ccccc1Cl)NCc1cccs1`?
aSyn UTR act: -101*

How did Cc1ccc(-n2nc3c(N4CCC(C(=O)NCCc5cccs5)CC4)nnc(C)c3c2C)cc1 do in these assays?
aSyn UTR act: 90

What do the screens show for `CSc1nsc(N/N=C/c2ccc3c(c2)OCO3)c1C#N`?
aSyn UTR act: -231*

Results for CCCCOc1ccc(CSc2nc(C)[nH]c2[N+](=O)[O-])cc1[N+](=O)[O-] ?
aSyn UTR act: -65*

How did Cc1cccc(CN2C(=O)N/C(=C/c3ccc(C)s3)C2=O)c1 do in these assays?
aSyn UTR act: -88*

Results for O=C(Nc1cccc2cccnc12)c1ccc2c(c1)OCCO2 ?
aSyn UTR act: -178*

What do the screens show for `Cc1cc(=O)oc2cc(OCc3ccccc3)ccc12`?
aSyn UTR act: -130*

What do the screens show for `Cc1ccc2nc(N3C(=O)CNC3=S)sc2c1`?
aSyn UTR act: -68*

Results for COC(=O)c1ccc(COn2nnc3ccccc32)cc1 ?
aSyn UTR act: -130*

Results for O=C1CN(C(=S)NC(=O)c2ccc(-c3ccccc3)cc2)CCN1 ?
aSyn UTR act: -79*

How did CC(=O)Nc1nc2ccc(Br)cc2s1 do in these assays?
aSyn UTR act: -107*

How did O=C(Nc1nnc(Cc2ccccc2)s1)Nc1ccccc1F do in these assays?
aSyn UTR act: -103*

Results for CN(C)/C=N/c1ncc(C(=O)c2ccccc2)s1 ?
aSyn UTR act: -160*

How did CCN(CC)C(=S)SCC(=O)c1ccc(Br)cc1 do in these assays?
aSyn UTR act: -110*

Results for CCOc1ncccc1C(=O)OCC(=O)c1cc(C)n(Cc2ccco2)c1C ?
aSyn UTR act: -115*

How did COc1ccc(OCc2cc(C(=O)NCc3cccc(C)n3)no2)c(Cl)c1 do in these assays?
aSyn UTR act: -65*

What do the screens show for `O=[N+]([O-])c1cc(C(F)(F)F)ccc1Sc1ccc2ccccc2n1`?
aSyn UTR act: -75*

How did O=C(Nc1cccc(O)c1)c1cccc(S(=O)(=O)N2CCCCCC2)c1 do in these assays?
aSyn UTR act: -85*

Results for Cc1cccc(C(=O)NC(C(=O)Nc2nc(-c3ccccn3)cs2)C(C)C)c1 (stereo not drawn) ?
aSyn UTR act: 81

What do the screens show for `C[C@@H]1CC=C[C@H]2[C@H]1C(=O)N(Cc1ccccc1)[C@H]2c1ccc(-c2cc3ccccc3s2)cc1F`?
aSyn UTR act: -138*

How did Cc1[nH]n(C(N)=S)c(=O)c1N=Nc1cccc([N+](=O)[O-])c1C do in these assays?
aSyn UTR act: -164*

What do the screens show for `O=c1cc(/C=C/c2ccccc2)oc2ccccc12`?
aSyn UTR act: -205*

Results for CSc1nc(-c2ccc(Cl)cc2)nn1S(=O)(=O)c1ccc(Cl)cc1 ?
aSyn UTR act: -74*

What do the screens show for `COc1ccc(-c2noc(-c3cccc(Cl)c3)n2)cc1OC`?
aSyn UTR act: -184*

How did COc1ccc(CNC(=O)C2COc3ccccc3O2)c(OC)c1 (stereo not drawn) do in these assays?
aSyn UTR act: -76*

What do the screens show for `COc1cc(OC)c2c(=O)cc(-c3ccccc3)oc2c1`?
aSyn UTR act: -102*

How did COc1cccc(CNc2cc(C)ccn2)c1O do in these assays?
aSyn UTR act: -94*

How did O=C(Nc1cccnc1Cl)c1ccc(Cl)cc1 do in these assays?
aSyn UTR act: -148*

Results for Cc1nnc2n1N=CC=C(c1ccccc1)S2 ?
aSyn UTR act: -94*

How did COc1ccc(-c2cc(-c3ccc(OC)c(OC)c3)n[nH]2)c(O)c1 do in these assays?
aSyn UTR act: -163*

How did Cn1cc(Cl)c(C(=O)Nc2nc3ccc(Cl)cc3s2)n1 do in these assays?
aSyn UTR act: -197*

What do the screens show for `O=c1oc2ccccc2cc1NCc1ccccc1O`?
aSyn UTR act: -176*

How did COc1ccc(C2=NNC(c3cc(Cl)cc4c3OCOC4)C2)c(O)c1 (stereo not drawn) do in these assays?
aSyn UTR act: -73*

What do the screens show for `COc1ccc2cc(C(=O)N3CCc4ccccc43)[nH]c2c1`?
aSyn UTR act: -122*

How did CCn1c(C)nc2cc(C(=O)NNC(=S)Nc3ccccc3)ccc21 do in these assays?
aSyn UTR act: -164*

How did O=C(NNC(=O)c1ccccc1O)c1ccc(Br)cc1 do in these assays?
aSyn UTR act: -116*

How did Nc1nc(Nc2ccc(Cl)cc2)nc(NCc2ccco2)c1[N+](=O)[O-] do in these assays?
aSyn UTR act: -75*

How did COc1ccc2cnn(-c3ccc(OC(F)(F)Cl)cc3)c(=O)c2c1OC do in these assays?
aSyn UTR act: -70*

Results for COc1ccc2[nH]c(=O)c(CNc3ccccc3)cc2c1 ?
aSyn UTR act: -167*

What do the screens show for `O=C(c1ccc(Cl)cc1)c1cnc(Nc2ccccc2Cl)s1`?
aSyn UTR act: -156*

What do the screens show for `O=C(/C=C/Nc1cccc([N+](=O)[O-])c1)c1cccs1`?
aSyn UTR act: -279*

How did Cc1cc(OCC(=O)N2CCCC2)ccc1Cl do in these assays?
aSyn UTR act: -91*

Results for CNc1nc(-c2ccc3c(c2)CCN3C(=O)CC(C)(C)C)c(C)s1 ?
aSyn UTR act: -118*

Results for Cc1ccc(-n2ncc3c(NNC(=O)c4ccco4)ncnc32)cc1Cl ?
aSyn UTR act: -166*

What do the screens show for `Oc1csc(Cc2nc(-c3ccc(-c4ccccc4)cc3)cs2)n1`?
aSyn UTR act: -112*

What do the screens show for `O=C(OCC(=O)N1CCN(c2ccccc2)CC1)c1ccccc1[N+](=O)[O-]`?
aSyn UTR act: -141*

Results for COc1cccc(N2CCN(C(=O)c3ccc(CS(=O)c4ccc(Cl)cc4)o3)CC2)c1 (stereo not drawn) ?
aSyn UTR act: 107

Results for CCOC(=O)c1c(C)nc2sc(C(=O)Nc3ccc(C(C)=O)cc3)c(N)c2c1-c1ccc(OC)cc1 ?
aSyn UTR act: -90*

How did CCOC(=O)c1cnc(-n2nc(C)cc2C)nc1NNc1cc(-c2ccccc2)nc(C)n1 do in these assays?
aSyn UTR act: 93

Results for CN(C)c1cc(N/N=C/c2ccc(Cl)cc2)nc(N(C)C)n1 ?
aSyn UTR act: -64*

How did Clc1ccc(-c2noc(CCCc3ccccc3)n2)cc1 do in these assays?
aSyn UTR act: -97*

Screens deposited in PubChem by Broad Institute.
